gsp agonist = agonists of gsp mutant (McCune-Albright syndrome); Potency, µM (doses to about 76.9 µM), without a hit: top-dose activation (cAMP increase), hits mostly activators; AID 624287; 340,000 compounds, 0.13% hits; gsp mutant cells, cAMP HTRF, 30 min; active means well fitted activation curve with a large enough effect; inconclusive means small, poorly fitted or top-dose-only effect, or another doubt; inactive means no such curve, though single readings can be large or run the other way; cell line not stated here;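 further: phosphodiesterase inhibitor Ro 20-1724 added with compounds to block cAMP breakdown; potency means the concentration at half of the fitted maximal effect; nearly all actives have a fitted effect of over 60% in size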
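Cells stably selected in G418 were plated at 2000/well, grown 16-24 hr, then given compounds in DMSO with the PDE inhibitor […] (300 uM solution added) for 30 min at 37C; cAMP was read by HTRF.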
gsp antagonist = antagonists of gsp mutant (McCune-Albright syndrome); gsp-mutant cells, cAMP HTRF, 30 min; Potency, µM (series often up to 76.9 µM), for the others: top-dose activity change, negative = inhibition, hits mostly inhibitors; 340,000 compounds, 0.4% hits; calls by dose curve; cell line not stated here;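 further: intracellular cAMP measured with PDE inhibitor Ro 20-1724 present during compound exposure; potency means the concentration at half of the fitted maximal effect; on the % scale 0 is the no-effect control and ±100 the full control effect; nearly all actives have a fitted effect of over 65% in size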
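HTRF cAMP measurement after 30 min RT detection following 30 min, 37C compound treatment alongside […] (added as 300 uM solution) in G418-selected cells seeded at 2000/well and grown 16–24 h.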
RXFP1 ag = RXFP1 (human) receptor agonism. 370,000 compounds, 0.3% hits. Q9HBX9. HEK293T-RXFP1 cAMP TR-FRET, 30 min; response scale: percent of porcine relaxin response, buffer zero. Potency, µM (titrated, usually from 57.5 µM), for the others: top-dose activation, hits mostly activators. AID 2676; further: potency means the concentration at half of the fitted maximal effect; on the % scale 0 is the no-effect control and ±100 the full control effect; nearly all actives have a fitted effect of over 60% in size
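cAMP rise read by TR-FRET after 30 min, 37C compound exposure (up to 58 uM) in RXFP1-transfected HEK293 cells with Ro 20174 present. EC50 from Hill-equation fits, with 29 nM porcine relaxin as 100% and buffer as basal.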
RXFP1 antagonist = antagonists of human relaxin receptor RXFP1; activity change, negative = inhibition, % at 57.5 µM; AID 1259400; Q9HBX9; 350,000 compounds, 0.59% hits; HEK293-RXFP1, relaxin-stimulated cAMP HTRF, 30 min; stronger effect = lower value;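 active means activity change of -60% or lower, but not beyond a set lower limit; inconclusive means change between -60% and -40%, or beyond the set limit; inactive means change above -40%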; further: on the % scale 0 is the no-effect control and ±100 the full control effect
Mm-Cpn inhibitor = M. maripaludis TRiC chaperonin inhibition; purified Mm-Cpn ATPase, ADP Transcreener TR-FRET; 330,000 compounds, 0.031% hits; AID 504842; Potency, µM (series often up to 76.9 µM), inactives show at the top dose activity, negative = inhibition, hits mostly inhibitors; further: potency means the concentration at half of the fitted maximal effect; on the % scale 0 is the no-effect control and ±100 the full control effect; nearly all actives have a fitted effect of over 80% in size
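25 nM Mm-CPN + cpd, 10 min 37°C; + 10 uM ATP, 30 min 37°C; buffer 30 mM Tris pH 7.4, 100 mM KCl, 5 mM MgCl2, 1 mM DTT; Transcreener ADP HTRF detection 30 min RT.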
CCT modulator = cytosolic chaperonin activity modulation; purified chaperonin ATPase assay, HTRF ADP detection, 30 min; activity change, % (no concentration beside the values), hits read low; 360,000 compounds, 0.3% hits; AID 651819; in the data active means activity change below about -30%; further: on the % scale 0 is the no-effect control and ±100 the full control effect
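TRiC at 40 or 20 nM final (batch-dependent) in 30 mM Tris pH 7.4, 100 mM KCl, 5 mM MgCl2, 1 mM DTT, with compound at single 76 uM and 10 uM ATP, 30 min at 37 deg C. ADP detected by HTRF Transcreener, 665/615 ratio.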
* hit, by the source's call; ? = inconclusive; / = no result given; [ ] = another dose, or the depositor's remark. This is a sample that favours compounds with a hit; in the whole collection about 1.2% have one here. Unless noted, the call rests on the fitted dose curve; in most records, active means well fitted curve in the direction sought with a large enough effect; inconclusive means small, poorly fitted or top-dose-only effect, or another doubt; inactive means no such curve, though single readings can be large; an effect the other way counts as inactive or inconclusive.

SMILES | gsp agonist | gsp antagonist | RXFP1 ag | RXFP1 antagonist | Mm-Cpn inhibitor | CCT modulator
CC(C)Cc1nnc(NC(=O)c2cccc(S(=O)(=O)N3CCOCC3)c2)s1 | -55.3% | -15.5% | -0.1% | -4.2 | ? | -59.3*
C[C@H]1C[C@H](O)c2ccsc2S1(=O)=O | / | / | / | -9.1 | / | /
CCCN(CC(=O)Nc1cccc(S(N)(=O)=O)c1)CC(=O)Nc1ccc(F)c(F)c1F | -58.3% | 2.8% | 0.9% | -2.0 | -2.8% | -1.3
CCOc1cc(CNC(=O)c2ccccc2NC(=O)c2nsc3ccccc23)ccc1OC | / | / | -1.0% | -12.6 | / | /
CCOc1ccc(-c2cn3c(n2)sc2cc(C(=O)NCCC4=CCCCC4)ccc23)cc1 | / | / | 0.7% | 2.3 | / | /
O=C(NCc1ccncc1)C(=O)Nc1nc(C23CC4CC(CC(C4)C2)C3)cs1 | -6.4% | 44.7µM* | 0.7% | ? | 2.7% | 0.3
Cc1cccc2c(=O)cc(C(F)(F)F)[nH]c12 | 11.8% | -20.6% | -1.4% | -9.3 | 1.4% | 0.5
CC(=O)N1c2ccccc2CC1C(=O)N1CCN(c2cccc(C)c2C)CC1 (stereo not given) | / | / | 1.2% | -5.1 | / | /
CC1CCN(c2nnc(-c3ccccc3)c3ccccc23)CC1 | 3.1%[15.4 µM] | ? | 3.4% | -13.0 | -0.7% | -1.0
Cc1csc(NC(=O)c2cc3ccccc3o2)n1 | -1.9% | -5.7% | -1.1% | -9.7 | -5.2% | -2.2
COc1ccc(Br)cc1-c1nc(CCl)cs1 | ? | 6.2% | 17.8µM* | 6.3 | ? | -1.4
CCOc1ccc(-c2cc3nc(C4CCN(C(=O)OC(C)(C)C)CC4)c(C(=O)Nc4cccc(Cl)c4C)cn3n2)cc1 | / | / | 12.9% | -28.0 | / | /
COc1ccc(NC(=O)CN2CCCC2c2cccs2)cc1S(=O)(=O)N1CCCCC1 (stereo not given) | 16.8% | 35.5µM* | 1.9% | -38.3 | 0.2% | -4.2
CCOC(=O)c1ccc(NC(=O)CCC(=O)N2CCSc3ccccc32)cc1 | / | / | -0.2% | ? | / | /
O=c1c2ccccc2[nH]c(=S)n1CCN1CCc2ccccc2C1 | 16.0%[15.4 µM] | -11.1% | 0.3% | -75.3* | 0.2% | -0.5
COc1ccc(C(=O)NCC(C)(c2ccccc2)c2ccccc2)cc1S(=O)(=O)N1CCOCC1 | 31.6% | 35.5µM* | / | -7.8 | / | 0.5
O=C(NCc1nnc2c(C(F)(F)F)cc(Cl)cn12)c1cccnc1 | ? | 1.9% | 15.8µM* | 3.9 | -5.3% | 0.1
Cc1ccc(Nc2ccc(N3CCN(C(=O)c4ccc([N+](=O)[O-])cc4)CC3)nn2)cc1 | / | / | -0.6% | -0.9 | / | /
O=C(CNC(=O)N1CC(=O)Nc2ccccc21)NCc1ccccc1 | ? | 10.8% | 0.7% | 4.1 | 3.1% | -0.5
C/C=C(/C)C(=O)OC1CC(C)(C)C[C@H]2C3=CC[C@@H]4[C@@]5(C)CCC(O[C@@H]6O[C@@H](C(=O)O)[C@@H](O)C(O[C@@H]7OC[C@H](O)[C@@H](O)[C@@H]7O[C@@H]7OC(CO)C(O)[C@@H](O)[C@@H]7O)C6O[C@@H]6OC(CO)C(O)C(O)C6O)[C@@](C)(CO)[C@@H]5CC[C@]4(C)[C@]3(C)CC(O)[C@@]12CO (stereo not given in full) | / | 50.1µM* | / | / | 0.1% | -1.3
CCOC(=O)c1cc(-c2ccc(OC)cc2)n(CCC(=O)NCCc2ccccc2)c1C | / | / | -0.5% | -62.0* | / | /
CC(OC(=O)CCN=C1NS(=O)(=O)c2ccccc21)C(=O)Nc1ccc(N(C)C)cc1 (stereo not given) | -27.2% | 7.08µM* | -1.5% | / | 0.5% | -1.0
CCC(C)c1ccc(NC(=S)NCCn2cc(Cl)cn2)cc1 (stereo not given) | -5.3%[15.4 µM] | -3.5% | -1.3% | -4.2 | -1.9% | -39.2*
CCCc1c(C(=O)OCC)sc(N)c1C#N | -9.9% | 7.4% | -2.7% | 21.5 | -12.7% | 0.4
COc1ccccc1NC(=O)c1sc2nc3n(c(=O)c2c1C)CCC3 | ? | -2.2% | 8.91µM* | 16.0 | -11.4% | 2.0
CCOC(=O)N1CCN(c2cc3[nH]c(=S)[nH]c3cc2F)CC1 | -2.7% | -0.3% | 1.5% | ? | 1.9% | -1.3
C[C@@H]1C[C@H]2[C@@H]3CCC4=CC(=O)C=C[C@]4(C)[C@@]3(F)[C@@H](O)C[C@]2(C)[C@@]1(O)C(=O)COC(=O)c1ccncc1 | / | / | / | -11.1 | / | /

Source: PubChem (National Center for Advancing Translational Sciences (NCATS))
